# Assay results published in PubChem BioAssay (EPA / NIEHS).
# Results filed as inconclusive are left out. Activity calls are given as the source filed them. How the source made its calls: active means hit-call score of the fitted dose curve at least 0.9, where 1 is the maximum; inconclusive means response in the unintended direction; inactive means score below 0.9.
# Target: Peroxisome proliferator-activated receptor gamma (Homo sapiens) (UniProt P37231)
# Test: ATG_PPARg_TRANS: Attagene TRANS-FACTORIAL HepG2 Assay for human Peroxisome Proliferator-activated Receptor-gamma (PPARg) (AID 2283007)
# Description: ATG_TRANS is a cell-based, multiplexed-readout assay that uses HepG2, a human liver cell line, with measurements taken at 24 hours after chemical dosing in a 24-well plate.ATG_PPARg_TRANS is one of 30 assay component(s) measured or calculated from the ATG_TRANS assay. It is designed to make measurements of mRNA induction, a form of inducible reporter, as detected with fluorescence intensity signals by Reverse transcription polymerase chain reaction (RT-PCR) and Capillary electrophoresis technology.Data from the assay component ATG_PPARg_TRANS was analyzed into 1 assay endpoint. This assay endpoint, ATG_PPARg_TRANS, was analyzed in the positive analysis fitting direction relative to DMSO as the negative control and baseline of activity. Using a type of inducible reporter, measures of mRNA for gain-of-signal activity can be used to understand the reporter gene at the transcription factor-level as they relate to the gene PPARG. Furthermore, this assay endpoint can be referred to as a primary readout, because this assay has produced multiple assay endpoints where this one serves a reporter gene function. To generalize the intended target to other relatable targets, this assay endpoint is annotated to the nuclear receptor intended target family, where the subfamily is non-steroidal.
# Human liver HepG2 cells are transiently transfected with multiple reporter transcription units (MRTUs) in 6-well plates using FuGene 6 reagent (Roche; 3 ml FuGene/1 mg DNA). The MRTU constructs are regulated by a cis-regulating element (promoter). […] A major difference between the CIS and TRANS system is that in CIS activities of endogenous TFs are measured, whereas the TRANS assay evaluates changes in activities of exogenous, chimeric NR-Gal4 proteins. […] At the end of 24 hour incubation, total RNA was isolated using TriZol reagent (Invitrogen). The isolated RNA is then reverse-transcribed using oligo(dT) primer and Mo-MLV reverse transcriptase (Invitrogen) with DNAse I (Ambion) treatment for 30 min. The one-tenth of the produced cDNA was amplified by PCR using Taq DNA polymerase (Invitrogen) and two reporter sequence-specific primers. The PCR products were fluorescently labeled by primer extension with 6-arboxyfluorescein (6-FAM) 5'-labeled reporter sequence-specific primer (2 min at 95 C, 20 s at 68 C and 10 min at 72 C) and these products were digested with 5U of HpaI (New England Biolabs) for 2h at 37 C. The fragments were purified using Qiaquick PCR columns (Qiagen), analyzed on an ABI 3130xL genetic analyzer (Applied Biosystems) with peak positions identified by using a set of X-rhodamine (ROX)-labeled MapMarker1000 molecular weight standards (BioVentures). The raw capillary electrophoresis data was processed using Attagraph software (Attagene).
# Sequence of Peroxisome proliferator-activated receptor gamma (Homo sapiens) (P37231 whole entry, looked up): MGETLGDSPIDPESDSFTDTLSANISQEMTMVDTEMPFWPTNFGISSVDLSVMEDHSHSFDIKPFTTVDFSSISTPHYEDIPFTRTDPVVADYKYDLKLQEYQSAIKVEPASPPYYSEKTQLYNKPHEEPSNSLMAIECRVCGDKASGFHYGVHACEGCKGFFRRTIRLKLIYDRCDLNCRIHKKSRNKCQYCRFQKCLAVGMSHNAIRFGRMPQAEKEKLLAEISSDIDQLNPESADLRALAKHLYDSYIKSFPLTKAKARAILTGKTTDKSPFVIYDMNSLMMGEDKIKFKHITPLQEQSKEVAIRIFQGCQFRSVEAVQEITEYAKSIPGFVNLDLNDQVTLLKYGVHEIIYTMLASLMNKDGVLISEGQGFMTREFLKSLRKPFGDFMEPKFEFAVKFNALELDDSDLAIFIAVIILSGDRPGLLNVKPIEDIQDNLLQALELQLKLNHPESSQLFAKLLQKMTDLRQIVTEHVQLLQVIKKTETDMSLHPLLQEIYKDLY
SMILES,outcome,AC50
CC(=O)c1ccc2c(c1)CCCC2,inactive,–
CC(C)(C)c1n[nH]c(=O)n(N)c1=O,inactive,–
CC(=O)OC(C)C,inactive,–
CC(C)C1=CC2=CC[C@@H]3[C@](C)(CCC[C@@]3(C)C(=O)O)[C@H]2CC1,–,43.9 µM (active)
CCCCCC/C=C/C=O,–,20.8 µM (active)
CCCCCCCCCCOS(=O)(=O)O,–,22.6 µM (active)
Cc1ccc2oc(=O)ccc2c1,inactive,–
SCCc1cnccn1,inactive,–
CCC(Cc1ccccc1)(C(=O)c1ccc(N2CCOCC2)cc1)N(C)C (stereo not given),–,35.1 µM (active)
CCCCCCCCCCCCCCCC[N+](C)(C)CC,–,15.6 µM (active)
COC(=O)c1sccc1S(N)(=O)=O,inactive,–
CC(C)CCCCCOC(=O)CCS,inactive,–
CCCCCCCCCCCSCC(=O)O,–,9.6 µM (active)
CC(C)CC(O)Cc1ccccc1 (stereo not given),inactive,–
CCCCCCCC[N+](C)(CCCCCCCC)CCCCCCCC,inactive,–
COc1c2ccoc2cc2oc(=O)ccc12,inactive,–
CCCCCCCCC(=O)OCC,inactive,–
CCCCC(CC)CCC(CC(C)C)OS(=O)(=O)O (stereo not given),–,36.6 µM (active)
Oc1ccc(Cl)cc1Cc1cc(Cl)ccc1O,–,4.51 µM (active)
CCCCCCC(O)CO (stereo not given),inactive,–

SMILES,outcome,AC50
CCOC(=O)c1ccccc1C(=C1C=C(Br)C(=O)C(Br)=C1)c1cc(Br)c(O)c(Br)c1,–,3.1 µM (active)
CN(C)CCCN(C)C,inactive,–
O=[N+]([O-])C1(Br)COCOC1,inactive,–
C=CC(C)(CCC=C(C)C)OC(=O)CC(C)C (stereo not given),–,58.2 µM (active)
C#CC1(O)CC[C@H]2[C@@H]3CCC4=CCCC[C@@H]4[C@H]3CC[C@@]21C (stereo not given in full),inactive,–
COC(=O)c1c(C)cc(O)c(C)c1O,inactive,–
CCCC(C)CCC(C)=O (stereo not given),inactive,–
Nc1ccc2cc3ccccc3cc2c1,–,26.8 µM (active)
O=C(O)c1cc2ccccc2nc1C(=O)O,inactive,–
CN(C)c1ccc(C(=N)c2ccc(N(C)C)cc2)cc1,–,26.6 µM (active)
c1ccc(CNCc2ccccc2)cc1,inactive,–
C[Si](C)(CCCN)O[Si](C)(C)CCCN,inactive,–
c1cc(N(CC2CO2)CC2CO2)ccc1OCC1CO1 (stereo not given),inactive,–
Nc1nc2ccccc2[nH]1,inactive,–
CC/C=C\C/C=C\C/C=C\CCCCCCCC(=O)O,–,14.6 µM (active)
C[Si](C)O[Si](C)(C)O[Si](C)(C)O[Si](C)C,inactive,–
CC(C)(Oc1ccc(C2CC2(Cl)Cl)cc1)C(=O)O (stereo not given),–,30.6 µM (active)
COc1cc(NC(=O)CC(C)=O)c(OC)cc1Cl,inactive,–
CC(C)=CCC/C(C)=C\C#N,inactive,–
O=S1(=O)OC(c2ccc(O)cc2)(c2ccc(O)cc2)c2ccccc21,inactive,–
